The full ranking holds about 16,000 sequences; the median of “Z-score” is about -0.37, and the highest 2% start at about 3.2. Shown is part of a subset that was picked to be rich in the highest values.
Tested on: RBM10 RRM1-ZnF (GST-tagged construct)
Experiment: RNAcompete 7-mer binding Z-score; higher = stronger binding preference
Outline: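 Each heptamer motif was given a one-sided Z-score for enrichment across the probes that contained it. GST-tagged RBM10 constructs (20 pmol) were combined with 1.5 nmol of a designed pool of 241 399 RNAs of up to 41 nt, transcribed from microarray-derived DNA templates. Binding took place in 1 ml Hepes pH 7.8 buffer containing KCl, NaCl, glycerol, DTT, BSA and glutathione Sepharose beads for 30 min at 4°C. After four 2-min washes at 4°C, bound RNA was identified by microarray hybridisation.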

| Sequence | RNAcompete 7-mer binding Z-score |
| --- | --- |
| CGAGCGG | 3.69 |
| GGGUGUG | 3.76 |
| UUACAAA | -0.305 |
| GAGCGAG | 3.42 |
| GCGGGGA | 3.67 |
| ACAGGCC | -0.0512 |
| CUGGGAG | 1.66 |
| GUGUGUC | 0.137 |
| UGGGUGU | 3.53 |
| AGAAUGG | 3.27 |
| UAAGGCU | 0.183 |
| CAAUGAA | -0.496 |
| UAAGGCG | 1.03 |
| GGAUGUA | 1.7 |
| AGUCUAC | -0.584 |
| AGUGGUG | 2.37 |
| AACUUCC | -0.919 |
| GGACGGG | 4.52 |
| AUAGGCG | 0.781 |
| GCUGGGG | 2.64 |
| CCAGCAA | -0.617 |
| GGUGGGC | 3.3 |
| AGGGAGG | 3.68 |
| CGGGUGC | 1.85 |

| Sequence | RNAcompete 7-mer binding Z-score |
| --- | --- |
| CAGCGUC | -0.623 |
| UCAUCUG | -0.844 |
| AAACCAA | -0.548 |
| CUUACCC | -0.792 |
| UGGGAGC | 2.86 |
| GCUCCCA | -0.574 |
| GGUGCGG | 2.92 |
| GAGGAUA | 2.15 |
| GUAUGGG | 4.25 |
| UCGGGUA | 1.4 |
| ACGGGUA | 2.05 |
| AGAAGGC | 0.699 |
| GGUGUGG | 4.32 |
| CUGCUAU | -0.691 |
| AUGACGC | -0.383 |
| AUGGUGG | 3.82 |
| UCGAGGG | 1.95 |
| GGGUAGG | 4.65 |
| GACCGGC | -0.532 |
| GGGGACG | 2.55 |
| AUGGAUG | 3.28 |
| CGGGAGG | 3.02 |
| AAGGAGG | 4.7 |
| GUAGUUC | -0.243 |

| Sequence | RNAcompete 7-mer binding Z-score |
| --- | --- |
| AGUAGGA | 2.8 |
| GUUAGGG | 3.73 |
| UUGCAGA | -0.171 |
| UGGGUUA | 3.28 |
| GCGAGGA | 1.93 |
| GUUACGG | 0.859 |
| CAGCGGG | 2.5 |
| AGCGGAA | 2.07 |
| GGGAGUA | 2.53 |
| CAGUGGA | 1.38 |
| AGAUGAU | 0.287 |
| CAUCACC | -0.795 |
| GGCGUGC | 0.738 |
| UUGGGAC | 1.58 |
| GGAGAGA | 1.46 |
| GGGCGAC | 1.81 |
| CGGAAGG | 2.53 |
| AGGGGUG | 3.85 |
| CUGCGCU | -0.633 |
| UUAGGGU | 2.78 |
| CCAUCUG | -0.772 |
| CGAAAGG | 2.19 |
| AUGGGGG | 4.12 |
| UGGUGUA | 1.52 |

| Sequence | RNAcompete 7-mer binding Z-score |
| --- | --- |
| ACCCGGU | -0.415 |
| ACAACCA | -0.464 |
| AGGAUGG | 3.77 |
| UGGUGAG | 2.98 |
| AGGGGGG | 2.76 |
| GGUAGGA | 3.4 |
| UGUUUCU | -0.418 |
| AUGGAAA | 2.57 |
| GUGGUAG | 2.2 |
| UGGGCGC | 1.16 |
| GAAUGGA | 4.02 |
| UCGACGA | -0.327 |
| ACUACUG | -0.428 |
| AAGGAAU | 2.28 |
| GAUAGGG | 4.05 |
| GAAGGAU | 3.32 |
| AAUAUGG | 1.09 |
| CUAAGAA | -0.331 |
| CGGGGAU | 2.5 |
| UGUGGAA | 2 |
| CGAGAAG | 0.495 |

From the supplement of paper PMC5499739
